# Giardia kill: kills Giardia lamblia | 0.15% of 340,000 active | activity change, % at 7.66 µM, hits read low | AID 540267 | Giardia lamblia trophozoite viability; in the data active means activity change below about -80%; inconclusive means between about -30% and that limit;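 further: parasites exposed to compound for two days anaerobically before the ATP read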
#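 Killing of trophozoites was scored by loss of ATP luminescence after a 48 hrs anaerobic exposure to compounds at 37 deg C, using 100 cells per well.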
# TDP1 block: blocks human tyrosyl-DNA phosphodiesterase 1; Q9NUW8; recombinant TDP1, AlphaScreen DNA substrate cleavage; Potency, µM (titrated, usually from 130 µM), most hits filed as inhibitors; 0.28% of 350,000 active; AID 485290; further: nearly all actives have a fitted effect of over 40% in size
# Target sequence (Q9NUW8 whole entry, looked up): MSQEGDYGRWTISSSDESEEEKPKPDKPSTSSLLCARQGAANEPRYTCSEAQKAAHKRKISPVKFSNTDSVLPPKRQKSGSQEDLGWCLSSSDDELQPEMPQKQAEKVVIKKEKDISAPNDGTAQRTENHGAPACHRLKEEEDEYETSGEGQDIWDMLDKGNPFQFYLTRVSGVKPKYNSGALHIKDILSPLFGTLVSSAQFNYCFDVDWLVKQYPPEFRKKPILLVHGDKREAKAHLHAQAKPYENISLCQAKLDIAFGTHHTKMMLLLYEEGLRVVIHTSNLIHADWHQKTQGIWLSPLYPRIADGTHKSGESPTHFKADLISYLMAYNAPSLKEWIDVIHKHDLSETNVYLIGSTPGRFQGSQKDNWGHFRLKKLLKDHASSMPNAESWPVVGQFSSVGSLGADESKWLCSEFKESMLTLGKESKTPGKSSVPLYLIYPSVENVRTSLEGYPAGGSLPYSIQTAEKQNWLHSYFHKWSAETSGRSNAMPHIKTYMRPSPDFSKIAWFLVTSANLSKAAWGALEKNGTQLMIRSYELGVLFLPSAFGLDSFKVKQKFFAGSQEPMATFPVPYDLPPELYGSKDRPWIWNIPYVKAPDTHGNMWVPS
#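 Recombinant human Tdp1 (E. coli-expressed, 1 nM final) preincubated with compounds 15 min at room temperature, then 5'-biotin/3'-phosphotyrosine-FITC DNA substrate (15 nM final) added for 5 min. AlphaScreen beads (10 ug/ml final) added 10 min; cleavage lowers signal.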
# TDP1 cell CPT: DT40-hTDP1 cell growth loss with CPT; chicken DT40 Tdp1-/-;hTDP1 cells + 20 nM CPT, ATP luminescence, 48 h; Potency, µM (highest dose often 46.2 µM), hits mostly inhibitors; 12% of 420,000 active; AID 686979; further: nearly all actives have a fitted effect of over 55% in size
#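 Chicken DT40 Tdp1-/- cells complemented with human TDP1, 400 cells/well, exposed to compounds plus 20 nM camptothecin for at least 48 h at 37 C; viability read as ATP content by CellTiter-Glo luminescence.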
# DT40 TDP1 no CPT: qHTS for Inhibitors of human tyrosyl-DNA phosphodiesterase 1 (TDP1): qHTS in cells in absence of CPT | DT40 Tdp1-/- hTDP1 cells, no CPT, ATP luminescence, 48 h | Potency, µM (series often up to 46.2 µM), usual class: inhibitors | 15% of 420,000 active | AID 686978, 2013; further: nearly all actives have a fitted effect of over 55% in size
#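 Readout: luminescence from CellTiter-Glo after 30 min in the dark at RT. Cells: DT40 Tdp1-/- with stable hTDP1, 400/well. Exposure: compounds alone, ≥48 hr, 37 °C.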
# ELG1 repair inh: ELG1-dependent DNA repair inhibition; HEK293T ELG1-luciferase reporter, luminescence, 16 h; DNA damage induced by 5-fluorouridine; 2.3% of 330,000 active; Potency, µM (highest dose often 46.1 µM), actives largely listed as inhibitors; further: nearly all actives have a fitted effect of over 55% in size
#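 Overnight (16 hr) co-exposure of 2,000 cells/well to 5-fluorouridine and compound at 37 °C preceded detection. Luciferase was quantified via ONE-Glo luminescence; loss of signal denotes inhibition.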
# IL-1B inflam inh: blocks inflammasome-driven IL-1 beta release; THP-1 LPS/ATP IL-1B secretion, AlphaLISA, 16 h; active compounds read low; activity change, % at 57.5 µM; 4.7% of 360,000 active; in the data active means activity change below about -50%; inconclusive means mostly about -30% to -49%
#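 THP-1 cells pretreated 1 hr with compounds (up to 57.5 uM final), then stimulated with LPS (250 ng/mL final) plus ATP (1.25 mM final); secreted IL-1B measured by AlphaLISA after 16 hr, decreased signal indicating inhibition.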
# Hits are given with their value; . = inactive; ? = inconclusive; / = not tested or not shown. Sampled rows, rich in hits. Any-hit rate of the full collection: about 19%. Unless noted, the call rests on the fitted dose curve; in most records, active means well fitted curve in the direction sought with a large enough effect; inconclusive means small, poorly fitted or top-dose-only effect, or another doubt; inactive means no such curve, though single readings can be large; an effect the other way counts as inactive or inconclusive.
SMILES,Giardia kill,TDP1 block,TDP1 cell CPT,DT40 TDP1 no CPT,ELG1 repair inh,IL-1B inflam inh
COc1cc(/C=C2\C(=O)N(CCC#N)N=C2C)ccc1OCC(=O)Nc1ccccc1,.,.,?,?,?,-60.8
COc1cc(CNC(=O)c2cccc(COc3ccc(Cl)cc3)c2)cc(OC)c1,.,.,?,16µM,?,.
COc1ccc(C(=O)CC2(O)C(=O)Nc3c(C)cccc32)c(OC)c1OC (centres undefined),/,.,.,.,/,/
Cc1nn(Cc2ccc(Cl)cc2Cl)c(C)c1NC(=O)C1C2CCC(O2)C1C(=O)O (centres undefined),.,.,?,15µM,?,.
OC(COC(c1ccc(Cl)cc1)c1ccc(Cl)cc1)CN1CCc2ccccc2C1 (centres undefined),.,.,?,?,.,-80
N#Cc1ccc(CN2CCN(C(=O)C3CC(=O)N(c4ccccc4F)C3)CC2)cc1 (centres undefined),.,.,.,.,?,.
Cc1nnsc1NC(=O)OCc1ccc(Cl)cc1Cl,.,.,.,?,.,.
COC(=O)c1c(OCc2cccnc2)cc(=O)n2c1CCN(C(=O)c1cccc(N(C)C)c1)CC2,/,/,.,.,/,/
O=C(CSc1nnc(-c2ccccc2Cl)o1)N1CCCc2ccccc21,/,.,?,16.4µM,/,/
COc1ccc([N+](=O)[O-])cc1NC(=O)c1ccccc1N(C)S(C)(=O)=O,.,.,.,.,.,.
COC(=O)c1ccc(NC(=O)c2nc(-c3ccc(Cl)cc3)n3c2CCCCC3)cc1,/,.,0.73µM,0.82µM,/,/
Brc1ccccc1OCCCOc1cccc2cccnc12,.,/,?,?,?,.
O=C(c1cccs1)N1CCCC(c2nc3c(nnn3Cc3c(Cl)cccc3Cl)c(=O)[nH]2)C1 (centres undefined),.,/,?,?,.,.
COc1ccc(CN(C)C(=O)c2cccc(S(=O)(=O)N3CCCc4ccccc43)c2)c(OC)c1OC,.,/,18.4µM,20.6µM,/,.
COc1ccc(C2CCCN2C(=S)Nc2cccc(Cl)c2)cc1OC (centres undefined),.,.,.,?,?,-87.0
Cc1ccc(S(=O)(=O)NCCC(=O)NCCc2ccc(S(N)(=O)=O)cc2)cc1C,.,.,3.3µM,.,.,.
CC1CCCN(c2ccc(/C=C(\C#N)c3nn(-c4ccccc4)c(N)c3C#N)cc2[N+](=O)[O-])C1 (centres undefined),.,.,?,20.6µM,.,?
O=C(Cn1nnc(-c2ccccc2)n1)N/N=C/c1cc([N+](=O)[O-])ccc1O,.,.,5.8µM,4.11µM,.,.
COc1ccc(NC(=O)CN2CCN(c3ccccc3F)CC2)cc1,.,.,.,.,.,.
CCOC(=O)N1CCC(NC(=O)c2cnn(-c3cccc(C)c3)c2-n2cccc2)CC1,/,.,16.4µM,18.4µM,/,/
Cc1cc(C)c2nc(NNC(=O)c3ccc(S(=O)(=O)N4CCCCC4)cc3)sc2c1,.,.,4.6µM,3.3µM,.,.
Cc1ccc(C)c(CN2CCC(CNC(=O)Nc3ccc(Br)cc3F)CC2)c1,.,.,10µM,?,.,-83
O=[N+]([O-])c1ccc(CSc2ccccn2)cc1,.,/,.,.,?,.
CCC(C(=O)N1CCN(c2ccc(OC)cc2)CC1)n1nc(C)n2c(cc3occc32)c1=O (centres undefined),/,.,18.4µM,18.4µM,/,/
Cc1ccc(-c2noc(C3CCCN(C(=O)c4ccccc4)C3)n2)o1 (centres undefined),.,.,.,.,?,.
SMILES,Giardia kill,TDP1 block,TDP1 cell CPT,DT40 TDP1 no CPT,ELG1 repair inh,IL-1B inflam inh
COc1ccc(NC(=O)CCc2c(C)nn(-c3ccc(N4CCOCC4)nn3)c2C)cc1Cl,/,.,.,?,/,/
CC(C)(C)NC(=O)NC(=O)COC(=O)Cc1c(Cl)cccc1Cl,.,.,.,.,.,-54.2
Cc1ccc[n+](CC(=O)c2ccc(Br)cc2)c1,.,/,.,.,.,.
Cc1ccc(-c2c(CN3CCN(c4cccc(C)c4C)CC3)csc2C)cc1,/,.,15µM,21µM,/,/
COc1cccc(Nc2nc(-c3sc(NC(=O)c4ccco4)nc3C)cs2)c1,.,.,?,23µM,?,.
N=c1ccn(Cc2cccc(Cl)c2)cc1,.,.,2.6µM,2.1µM,?,?
CC(C)Oc1ccc(CNC(=O)c2ccc3c(c2)N(Cc2ccc(F)cc2)CCS3)cc1,/,.,10µM,7.3µM,/,/

# Screening results from PubChem BioAssay.
